# Only a selection was taken, and hits are over-represented in it overall.
# Giardia FBPA inh – blocks Giardia fructose-bisphosphate aldolase activity; A8B2U2; hit rate 0.71% among 290,000; Potency, µM (top dose mostly 59.6 µM), without a hit: at the top dose activity, negative = inhibition, actives largely listed as inhibitors; purified Giardia FBPA; AID 2451; also: potency is read from the fitted curve at half-maximal effect; % is scaled to controls: 0 for no effect and ±100 for the full control effect; nearly all actives have a fitted effect of over 55% in size
#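 40 nM FBPA preincubated 10 min at RT with compound (up to 57.5 uM final), then substrate plus GAPDH/TPI/NAD/arsenate coupling and diaphorase/resazurin added. Fluorescence read after 20 min at RT, 525/598 nm.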
# LmPK inh – LmPK (Leishmania mexicana) enzyme inhibition | Q27686 | AID 1721 | purified LmPK, Kinase-Glo ATP luminescence, 1 h | Potency, µM (titrated, usually from 57.5 µM), for the others: at the highest dose activity change, negative = inhibition, hits mostly inhibitors | hit rate 0.37% among 290,000; also: potency is read from the fitted curve at half-maximal effect; % is scaled to controls: 0 for no effect and ±100 for the full control effect
# Target sequence (Q27686 whole entry, looked up): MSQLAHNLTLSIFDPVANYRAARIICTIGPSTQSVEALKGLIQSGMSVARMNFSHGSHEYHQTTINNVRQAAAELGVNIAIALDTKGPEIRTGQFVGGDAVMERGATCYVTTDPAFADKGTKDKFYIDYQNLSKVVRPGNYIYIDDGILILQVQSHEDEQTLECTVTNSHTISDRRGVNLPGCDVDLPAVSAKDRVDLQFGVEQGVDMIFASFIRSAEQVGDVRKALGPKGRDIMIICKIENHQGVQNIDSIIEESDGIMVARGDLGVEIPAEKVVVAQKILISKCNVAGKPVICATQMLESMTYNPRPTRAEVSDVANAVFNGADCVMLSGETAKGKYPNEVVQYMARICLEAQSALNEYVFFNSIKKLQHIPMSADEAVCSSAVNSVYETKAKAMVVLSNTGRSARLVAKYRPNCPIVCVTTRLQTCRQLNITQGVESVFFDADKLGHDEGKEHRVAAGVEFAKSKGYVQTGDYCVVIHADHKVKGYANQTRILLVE
#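 Kinase-Glo luminescence read after 1 h RT reaction of 0.1 nM LmPK with 0.5 mM PEP and 0.1 mM ADP. Activity scaled between uninhibited and enzyme-free controls.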
# Tb PYK inh – blocks Trypanosoma brucei pyruvate kinase. Potency, µM (series often up to 76.8 µM), for inactives: at the top dose activity, negative = inhibition, usual class: inhibitors. Q57TT1. hit rate 0.12% among 410,000. AID 624173. TbPYK enzyme, Kinase-Glo Plus ATP luminescence, 45 min; also: potency is read from the fitted curve at half-maximal effect; % is scaled to controls: 0 for no effect and ±100 for the full control effect; nearly all actives have a fitted effect of over 50% in size
#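 Luminescent Kinase-Glo Plus end-point after 45 min room-temperature reaction of T. brucei pyruvate kinase started with 130 uM ADP (final). Buffer TEA 50 mM pH 7.2 with KCl, MgCl2, BSA, Tween-20; titration-based qHTS with fitted concentration-effect curves.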
# Sm TGR inh – S. mansoni TGR enzyme inhibition; Q962Y6; purified TGR, DTNB reduction, TNB absorbance 405 nm; Potency, µM (series often up to 114 µM), for the others: at the highest dose activity change, negative = inhibition, usual class: inhibitors; hit rate 3% among 360,000; AID 485364; also: potency is read from the fitted curve at half-maximal effect; % is scaled to controls: 0 for no effect and ±100 for the full control effect; nearly all actives have a fitted effect of over 60% in size
#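 TGR 20 nM + NADPH 100 uM (dispensed conc.), cpd preinc 15 min RT; start with NADPH (500 uM addition) then DTNB (15 mM addition). Kinetic TNB absorbance, 405 nm filter. Four-parameter Hill fit across titration.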
# CHX counter – counter-screen hit for Shiga toxin inhibitors, cycloheximide | hit rate 12% among 300,000 | cell reporter, cycloheximide protein synthesis inhibition counterscreen | AID 2314 | max response, %; in the data active = max response mostly above about 13%, no sharp cut-off; inactive = mostly below about 14%; also: read at 38.3 µM for the half of the compounds with a filed dose; 0% is about no effect
# Shiga inhibitor – inhibitors of Shiga toxin in Vero cells; Vero cells, Shiga toxin protein synthesis inhibition reporter; inhibition, % at 38.7 µM; hit rate 9.2% among 290,000; in the data active = inhibition mostly above about 28%, no sharp cut-off; inactive = mostly below about 43%; also: 0% is about no effect
# Active calls of the source: *; ? = inconclusive; . = no result shown; [ ] = another dose, or the depositor's remark. Unless noted, calls follow the shape of the dose curve; as a rule, active = well fitted curve in the direction sought with a large enough effect; inconclusive = small, poorly fitted or top-dose-only effect, or another doubt; inactive = no such curve, though single readings can be large; an effect the other way counts as inactive or inconclusive.
SMILES,Giardia FBPA inh,LmPK inh,Tb PYK inh,Sm TGR inh,CHX counter,Shiga inhibitor
COC(=O)CCCNC(=O)c1ccc2nc(Cc3ccc(OC)cc3)oc2c1,-1%,3%,0%,-9%,14*,60
CCOC(=O)c1ccc(N2Cc3cc(C)c(C)cc3C2)cc1O,4%,-5%,.,-13%,19*,17
c1coc(-c2ccc3ncnc(NCc4cccs4)c3c2)c1,.,.,.,32µM*,.,.
Cc1cc(=O)[nH]c(SCC(=O)Nc2ccc3c(c2)OCCO3)n1,-4%,-12%,-2%,3%,-2,-14
CCN(CC(=O)Nc1c(F)cccc1F)C(=O)Cc1csc(-c2ccccc2)n1,.,.,0%,0%,.,.
CCOC(=O)C(C#N)C(Cc1ccccc1)c1ccco1 (stereo not drawn),-8%,3%,3%,45µM*,1,-4
COc1cc(/C=C2/SC(=Nc3ccc(O)cc3)NC2=O)cc(OC)c1O,-13%,-6%,-4%,7%,-5,32
Cc1cc(C)nc(-n2nc(C)cc2NC(=O)CN2CCCC(C)C2)n1 (stereo not drawn),0%,5%,-16%,25µM*,-2,-9
CC(C)C(=O)Nc1ccccc1C(=O)OCC(=O)c1ccc2c(c1)OCCO2,3%,0%,12%,-3%,38*,64*
Nn1c(SCc2ccccc2)nc2c(cnn2-c2ccccc2)c1=O,-4%,-3%,2%,.,23*,76*
COc1ccccc1C(=O)Nc1nc2ccc(S(=O)(=O)N3CCCC3)cc2s1,.,.,1%,0%,.,.
C#CCOCCOCCOCCNc1nc(N2CCN(C(=O)CCCCCCCCCCNC(=O)[C@H]([C@@H](C)CC)n3cc(CCCCN=C(N)N)nn3)CC2)nc(N2CCN(C(=O)CCCCCCCCCCNC(=O)[C@H](CCCCN)n3cc(C)nn3)CC2)n1,.,.,4%,40µM*,.,.
C=CCN1C(=O)/C(=C/c2ccc(OC(C)=O)c(OCC)c2[N+](=O)[O-])SC1=S,?,-12%,4%,.,27*,103*
O=C1c2ccccc2C(=O)C12Cc1ccccc1N1CCN(c3ccccc3)CC12 (stereo not drawn),-18%,3%,0%,-19%,10,22
CC(=O)N/C(=C\c1ccccc1)C(=O)OCc1ccc(F)cc1,.,-6%,4%,2%,-7,-7
O=C(NC1CCCCC1)c1ccc(-c2ccccc2F)o1,.,.,-12%,.,.,.
COCCn1c(=O)c(-c2ccccc2)nc2cnc(OC)nc21,1%,.,.,.,.,.
COC(=O)c1cc2c(C)[nH]c(C)c2cc(C(=O)OC)c1=O,?,0%,-3%,-22%,-2,-6
O=C(NNc1ccc(O)cc1)c1ccc(Br)cc1,-16%,-21%,-12%,22µM*,9,40
CN1C2C=C3C(C#N)=C(N)C(C#N)(C#N)C(c4ccc(Br)cc4)C3C1CC2 (stereo not drawn),?,2%,3%,-23%,-4,-5
Nc1ccccc1-c1nc2ccccc2[nH]1,-5%,-13%,-4%,0%,45*,92*
COC(=O)c1cccc(-n2cnnn2)c1,2%,0%,6%,2%,-3,-3
O=C(CSc1nc2c([nH]c3ccccc32)c(=O)n1-c1ccc(Cl)cc1)N1CCCC1,.,.,-2%,9%,.,.
Fc1ccc(Nc2nc(NCc3ccco3)c3ccccc3n2)cc1,-12%,2%,1%,-28%,30*,67*
CCOC(=O)NNC1CC(=O)N(c2ccc(OC)cc2)C1=O (stereo not drawn),-2%,-10%,0%,0%,-1,-11
SMILES,Giardia FBPA inh,LmPK inh,Tb PYK inh,Sm TGR inh,CHX counter,Shiga inhibitor
O=C(NNC(=O)OCc1ccccc1)OCc1ccccc1,.,.,-3%,.,.,.
Cc1cccc(Nc2nc(N)c(C#N)c(CC#N)c2C#N)c1,?,3%,-1%,?,-4,-13
Cc1ccc(S(=O)(=O)NC2OC(=O)C(Cl)=C2Cl)cc1 (stereo not drawn),0%,3%,-10%,2.8µM*,-5,-19
CC(=O)Nc1ccc(/C=N/OCC(=O)Nc2ccc(C)cc2)cc1,3%,1%,4%,-3%,23*,15*
CCOC(=O)C1=C(C)N=c2s/c(=C\c3ccc(C(=O)O)cc3)c(=O)n2C1c1ccc(OC)cc1OC (stereo not drawn),.,.,0%,.,.,.
CCn1c(O)c(C=NC2CCCC(C)C2C)sc1=S (stereo not drawn),-30%,6%,-3%,2%,51*,110*
COc1ccc2[nH]c(C(=O)Nc3ccc(C)c(F)c3)cc2c1,-7%,0%,-9%,11%,36*,69*
COC(=O)c1ccc(C(=O)OC)c(N)c1,2%,-13%,.,-21%,13,17
CC(C)OCCCNC(=O)NC12CC3CC(CC(C3)C1)C2,1%,0%,3%,-8%,13*,15
COc1cccc(CNC(=O)CCS(=O)(=O)c2cc3c4c(c2)CCN4C(=O)CC3)c1,.,.,1%,-1%,.,.
CSc1nc(O)c(C(c2ccccc2Cl)c2c(O)nc(SC)[nH]c2=O)c(=O)[nH]1,.,.,-14%,.,.,.
COc1ccc(S(=O)(=O)Cc2ccc(C(=O)N3CCc4ccccc4C3)o2)cc1,1%,9%,-14%,20µM*,5,1
COc1ccc(-c2cc(C(=O)Nc3ccccc3F)on2)cc1,9%,-5%,-2%,30%,33*,80*
c1ccc(-c2nc3nc4ccccc4nc3n2CC2CCCO2)cc1 (stereo not drawn),0%,1%,4%,-35%,30*,30
O=C(COc1ccccc1)N/N=C/c1ccc([N+](=O)[O-])o1,-8%,-5%,-4%,?,11*,9
COc1cccc(-n2c(=O)c3sccc3n(CC(=O)NC3CCCCC3)c2=O)c1,1%,0%,0%,-11%,-12,-11
CCOc1ccc(C(=O)NC2C(=O)N3C(C(=O)O)=C(COC(C)=O)CSC23)cc1OCC (stereo not drawn),.,.,0%,22µM*,.,.
NC(N)=NCCCCN=C(N)N,2%,.,-7%,.,.,.
O=C(Cn1nnc(-c2ccccc2)n1)c1ccccc1,-1%,3%,4%,-2%,2,84
COC(=O)c1c(NC(=O)c2ccc([N+](=O)[O-])o2)sc2c1CCN(C(C)C)C2,-14%,0%,-6%,-19%,23*,15
COc1ccc(OC)c(CNC(=O)C2CCC(=O)N2C(C)C)c1 (stereo not drawn),6%,-10%,2%,12%,-1,2
Cc1cccc(/C=N/NC(=O)C(C)Nc2cccc3ccccc23)n1 (stereo not drawn),?,0%,1%,-1%,16*,12
NS(=O)(=O)c1ccc(CCNS(=O)(=O)c2ccc(Cl)s2)cc1,.,.,0%,.,.,.
Nc1ccc(Nc2nc3ccccc3[nH]2)cc1,-25%,-7%,-2%,0%,6,-6
Cc1ccc(C(=O)N/N=C/c2c[nH]c3ccccc23)o1,2%,5%,-1%,-14%,23*,74*
